Values joined by “and” are separate entries in the source; they are usually repeats but may differ in a detail not shown here. Equal values may be shown once. The whole screen tested about 220,000 compounds, of which about 920 (0.42%) were called active. No stated cut-off is given here; in the data, active means inhibition above about 15%; inactive means the rest. What follows is part of a selection rich in actives, with near analogues and random picks from the rest. Where a structure was tested more than once in an assay, its records may differ in their call.

Transitional endoplasmic reticulum ATPase (Homo sapiens), sequence (P55072 whole entry, looked up): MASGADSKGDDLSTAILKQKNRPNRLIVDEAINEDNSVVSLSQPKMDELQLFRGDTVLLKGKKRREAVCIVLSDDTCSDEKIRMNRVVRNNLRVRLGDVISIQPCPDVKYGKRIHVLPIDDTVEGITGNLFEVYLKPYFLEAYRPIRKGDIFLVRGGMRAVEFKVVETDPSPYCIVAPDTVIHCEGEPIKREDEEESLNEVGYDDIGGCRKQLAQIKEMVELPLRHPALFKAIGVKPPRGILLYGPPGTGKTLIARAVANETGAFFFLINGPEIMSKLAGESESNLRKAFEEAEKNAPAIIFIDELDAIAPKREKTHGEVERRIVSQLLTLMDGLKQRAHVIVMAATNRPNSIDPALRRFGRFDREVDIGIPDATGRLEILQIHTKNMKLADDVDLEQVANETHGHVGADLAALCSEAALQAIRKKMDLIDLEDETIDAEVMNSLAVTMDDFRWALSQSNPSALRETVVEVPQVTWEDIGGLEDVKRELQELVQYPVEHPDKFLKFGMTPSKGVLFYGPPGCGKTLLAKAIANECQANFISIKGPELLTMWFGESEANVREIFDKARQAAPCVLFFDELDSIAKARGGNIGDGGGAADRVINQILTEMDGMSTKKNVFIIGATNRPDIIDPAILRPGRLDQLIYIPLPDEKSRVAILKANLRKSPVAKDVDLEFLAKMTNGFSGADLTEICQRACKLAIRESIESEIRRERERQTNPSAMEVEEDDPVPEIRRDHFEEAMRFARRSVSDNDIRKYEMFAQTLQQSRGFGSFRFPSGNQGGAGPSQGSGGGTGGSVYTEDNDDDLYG

The test concerns the target Transitional endoplasmic reticulum ATPase (Homo sapiens) (UniProt P55072). Description: inhibitors of human p97 ATPase, primary screen, biochemical (AID 1481).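 Further: 0% = DMSO vehicle and 100% = wells lacking enzyme.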 As to conditions: recombinant p97 ATPase, Kinase-Glo ATP luminescence, 3 h; at 8 µM; stronger effect = higher value.
For the molecule `CCN(CC)CCNC(=O)CCCCCn1c(=O)[nH]c2cc(C(=O)OC)ccc2c1=O`, the inhibition was 15% (active).
As to `CN(C)c1ccc(/C=C/C(=O)c2ccc(O)cc2)cc1[N+](=O)[O-]`, the inhibition is 0.06% (inactive).
The figure for `COc1cc(OC)c(C(=O)Nc2ccccc2-c2ccccc2)cc1OC` is 0.92% (inactive); for `Cc1no[n+]([O-])c1COc1ccccc1/C=C1\NC(=S)NC1=O` it is 36% (active); for `Cn1sc(=O)c2cc(S(=O)(=O)NC3CC3)ccc21` it is 13.5% (inactive).
As for `CCc1ccccc1NC(=O)CN(c1ccc(OC)cc1OC)S(=O)(=O)c1ccccc1[N+](=O)[O-]`, the inhibition is 0.37% (inactive).
`Cc1cc(Nc2ccc(N3CCOCC3)cc2)c2cccc(C)c2n1`: the inhibition is 4.03% (inactive).
For the molecule `COc1ccc2c(c1)C(=C(C#N)C#N)C(=O)N2CCc1ccccc1`, the inhibition is 20.6% (active).
Regarding `N#CC1=C(N)Oc2[nH]c(=S)[nH]c(=O)c2C12C(=O)Nc1ccccc12` (stereo not drawn), the inhibition was 20.7% (active).
With `COc1ccccc1CNC(=O)COc1ccc(C)nc1[N+](=O)[O-]`, the inhibition is 0.97% (inactive).
The figure for `Cc1ccc(NC2(C#N)C(=O)Nc3ccccc32)cc1` (stereo not drawn) is 2.18% (inactive); for `N#Cc1c(N2CCCCC2)nc(N)c2c(N)nc(SCC(=O)O)cc12` it is 53.6% (active); for `Cc1ccc(C(O)P(=O)(OC(C)C)c2ccc(N(C)C)cc2)cc1` (stereo not drawn) it is 0.27% (inactive).
Regarding `C#CCN1C(=O)C(O)(CC(=O)c2cc(OC)ccc2OC)c2ccccc21` (stereo not drawn), the inhibition was 4.75% (inactive).
The figure for `Cn1c(N)cc(-c2ccc(F)cc2)c(C#N)c1=O` is -2.35% (inactive); for `OCCNc1nc2ccccc2n1-c1ncnc2sc3c(c12)CCC3` it is -5.39% (inactive).
On to `CN(CC(=O)NCCc1ccccc1)S(=O)(=O)c1cnc[nH]1`, for which the inhibition was -2.11% (inactive).
With `COc1ccc(-c2[nH]ncc2/C=N/NC(=O)c2cc(Br)ccc2O)c(OC)c1`, the inhibition is 19.8% (active).
Turning to `CCOc1c(CNCc2ccc(C(=O)O)cc2)cccc1OC`, the inhibition is 3.61% (inactive).
Regarding `COc1ccc(CCNC(=O)CCCCn2c(=O)[nH]c3ccccc3c2=O)cc1OC`, the inhibition is 4.64% (inactive).
The figure for `N=c1c2c3c(sc2ncn1N)CCCC3` is 5.38% (inactive).
On to `CC1CCC(NC(=O)C2c3ccccc3C(=O)N2Cc2ccc3c(c2)OCO3)CC1` (stereo not drawn), for which the inhibition was -6.03% (inactive).
The figure for `CCN(c1ccccc1)S(=O)(=O)c1ccc(NC(=O)C(C)(C)C)cc1` is 0.99% (inactive); for `NC(N)=N/N=C/c1ccc(Cl)c([N+](=O)[O-])c1` it is 4.25% (inactive).
Under `Oc1c(C=Nc2cccc3nsnc23)ccc2ccccc12` stands 40.4% (active).
Take `Cc1cccc2cc(CN(Cc3nnnn3Cc3ccccc3)C3CCCC3)c(=O)[nH]c12`: the inhibition was 1.15% (inactive).
Take `Cn1c(=NC(=O)c2ccc3c(c2)OCCO3)sc2cc(S(C)(=O)=O)ccc21`: the inhibition was -0.6% (inactive).
On to `CC(=O)Nc1ccc(S(=O)(=O)Nc2ccc(-c3ccc4nnc(C)n4n3)cc2)cc1`, for which the inhibition is 0.45% (inactive).
As to `Cc1cc2nc3c(=O)n(Cc4ccccc4)c(=O)[nH]c3nc2cc1N`, the inhibition was 8% (inactive).
Under `O=C(c1[nH]ncc1-c1ccc(Cl)cc1)C1CO1` (stereo not drawn) stands 18.1% (active).
With `COc1cc(C(F)(F)F)c(C(=O)N(C)c2ccc(Cl)cc2)cn1`, the inhibition was -1.66% (inactive).
The figure for `CC1(C)CC(N2CCN(C(c3ccccc3)c3ccccc3)CC2)=CC(=[N+]2CCCCC2)C1` is -4.13% (inactive); for `CN(C)[C@@H]1C(=O)C(C(N)=O)=C(O)[C@@]2(O)C(=O)C3=C(O)c4c(O)ccc(Cl)c4[C@@H](O)[C@H]3C[C@@H]12` it is 23.4% (active); for `CN1CCN(c2ccc(S(=O)(=O)N3CCOCC3)cc2NC(=O)CCc2ccccc2)CC1` it is 4% (inactive).
Under `CC(C)(C)c1cnnn1-c1ccc([N+](=O)[O-])cc1` stands 4.98% (inactive); under `O=C(COC(=O)c1c2c(nc3ccccc13)/C(=C\c1cccs1)CCC2)Nc1ccccc1Cl`, -4.57% (inactive); under `COc1ccc(Cl)cc1C(=O)NNC(=O)c1nc2nc(C)cc(C)n2n1`, 23.2% (active).
Consider `COc1cccc(NC(=S)C(C#N)=C2N(C)c3ccccc3N2C)c1`, for which the inhibition was 4.23% (inactive).
Take `COc1ccccc1NC(=O)c1cc(Cl)nc2ccccc12`: the inhibition was 5.78% (inactive).
As for `CCN(c1ccccc1)S(=O)(=O)c1ccc(N)cc1`, the inhibition was 21.5% (active).
The figure for `Cc1nc(-c2ccccc2)sc1-c1nnc(C2CC2)o1` is -11.7% (inactive).
As for `COC(=O)c1scc(C)c1NC(=O)CSc1ccc(Cl)cc1`, the inhibition is -1.74% (inactive).
As for `O=C(N/N=C/c1ccc([N+](=O)[O-])o1)c1cccc(S(=O)(=O)N2CCOCC2)c1`, the inhibition was -1.08% (inactive).
In the case of `COCC(C)NCc1cc(Br)ccc1OC` (stereo not drawn), the inhibition is 0.25% (inactive).
With `C/C(CC(=O)Nc1ccc(Cl)cc1)=N\NC(=O)C(=O)NCCO`, the inhibition was 2.21% (inactive).
In the case of `O=C(NC(=O)N1CCOCC1)c1ccccc1`, the inhibition is 5.31% (inactive).
Take `Cc1cc(C)cc(NC(=O)N(C)Cc2ccccc2)c1`: the inhibition was -0.6% (inactive).
For the molecule `Cc1cc(C(=O)NNC(=O)c2cccc(S(=O)(=O)N3CCOCC3)c2)c2ccccc2n1`, the inhibition is -3.18% (inactive).
As for `Cc1ccc(/C=N/NC(=O)COc2ccccc2-c2ccccc2)cc1`, the inhibition is -5.12% (inactive).
Under `Cc1cc(C(C)(C)C)cc(C)c1N` stands 7.52% (inactive); under `O=C(CCc1ccccc1)Nc1nn[nH]n1`, -3.71% (inactive); under `COc1nc(N(C)C)nc(N2CC(=O)N(CCNS(=O)(=O)c3ccc(C)cc3)C2=N)n1`, 5.1% (inactive).
On to `Cc1ccc(C(=O)NC2CC(C)(C)NC(C)(C)C2)c(C)c1`, for which the inhibition was -2.82% (inactive).
In the case of `COC(=O)c1scc(S(=O)(=O)C(C)(C)C)c1-n1cccc1`, the inhibition is 3.92% (inactive).
As to `C=CCOc1c(Br)cc(/C=N\n2nnnc2N)cc1OC`, the inhibition was -2.19% (inactive).
`CCOC(=O)c1cc2c(nc1NC(=S)Nc1ccccc1)CC(C)(CC)OC2` (stereo not drawn): the inhibition was -6.73% (inactive).
In the case of `CCN(c1ccccc1)S(=O)(=O)c1ccc2[nH]c(=O)[nH]c2c1`, the inhibition is 5.66% (inactive).
Take `Cn1c(=O)c2c(-c3cccc(Br)c3)c(C#N)c(N)nc2n(C)c1=O`: the inhibition was 0.09% (inactive).
With `CCCCN1C(=O)/C(=C(/C#N)C(N)=O)c2ccccc21`, the inhibition was 1.92% (inactive).
For the molecule `O=C(NNC(=S)Nc1ccccc1)c1cccc(S(=O)(=O)N2CCOCC2)c1`, the inhibition was 15.6% (active).
With `O=C(CC1N=C2c3ccccc3N=C(SCc3ccccc3Cl)N2C1=O)NCc1ccco1` (stereo not drawn), the inhibition was 2.64% (inactive).
Consider `CCN1C(=O)/C(=C2/Sc3ccccc3N2CCCS(=O)(=O)O)SC1=S`, for which the inhibition was 16.4% (active) and -0.77% (inactive).
Consider `Cc1nn(-c2ccccc2)c2c1C(c1ccc(F)cc1)C(C#N)=C(N)O2` (stereo not drawn), for which the inhibition is -4.19% (inactive).
`COc1ccc(N2CCC(CNC(=S)Nc3c(C)cccc3C)C2)cc1` (stereo not drawn): the inhibition is 1.49% (inactive).
Regarding `Cc1cc(C)c2c(n1)nn1c(N3CCN(c4cccc(Cl)c4)CC3)cc(C)nc21`, the inhibition is -0.34% (inactive).
Turning to `O=C(c1cccc(S(=O)(=O)N2CCOCC2)c1)N1CCOCC1`, the inhibition is 0.28% (inactive).
Consider `COc1ccc(/C=N/N=C2/C(=O)Nc3ccccc32)cc1O`, for which the inhibition was -3.95% (inactive).
With `CC(NCc1ccccc1OC1CCCC1)c1ccccc1` (stereo not drawn), the inhibition was 2.88% (inactive).
The figure for `Cc1cc(NC(=O)CCC(=O)N(c2ccccc2)C(C(=O)NC2CCCC2)c2ccncc2)no1` (stereo not drawn) is 3.62% (inactive).
As to `C/C=N/N(c1ccccc1)c1ccccc1`, the inhibition was 0.39% (inactive).
On to `S=c1[nH]nc(-c2ccc(Cl)cc2)n1CC1CCCO1` (stereo not drawn), for which the inhibition is -0.03% (inactive).
Under `O=C(Nc1cccc(F)c1)c1coc(=O)c(Br)c1` stands -1.08% (inactive); under `CCOC(=O)c1ccccc1C(=O)N1CCOCCOCCOCC1`, -4.13% (inactive).
As to `Nn1c(SCC(=O)Nc2nccs2)nncc1=O`, the inhibition was 3.78% (inactive).
Turning to `CCC1C=C(c2ccccc2)C=CN=C1N(CC)CC` (stereo not drawn), the inhibition was -5.24% (inactive).
Regarding `CCC1(CC)NC(=O)N(CC(=O)OCC(=O)NC(=O)c2ccccc2)C1=O`, the inhibition is -0.8% (inactive).
Under `CCOC(=O)CN1CCC(c2ccccc2)CC1` stands -3.38% (inactive).
The figure for `CN1C(=O)/C(=C\c2cc(Br)cs2)c2ccccc21` is 7.61% (inactive).
With `Cc1ccc(NC(=O)NC2CCCCC2)cc1S(=O)(=O)N1CCOCC1`, the inhibition is 1.18% (inactive).
Take `CCC1CCCCN1S(=O)(=O)Cc1ccccc1Cl` (stereo not drawn): the inhibition was 2.1% (inactive).
Turning to `CCC(=O)OCCNc1nc(-c2ccccc2)nc2ccccc12`, the inhibition was 4.18% (inactive).
As to `CCOc1cc(-c2cc(-c3ccc(OC)cc3)nc(N)c2C#N)ccc1O`, the inhibition is 2.46% (inactive).
Under `Cc1c(NC(=O)CN2C(=O)C(=O)N(Cc3ccccc3)C2=O)c(=O)n(-c2ccccc2)n1C` stands 1.04% (inactive).
As to `O=C(Nc1ccccc1Cl)/C(Cl)=C(\Cl)S(=O)c1ccccc1` (stereo not drawn), the inhibition is 20% (active).
Regarding `NS(=O)(=O)c1ccc(NC(=O)COC(=O)c2c3c(nc4ccccc24)/C(=C\c2ccc4c(c2)OCO4)CCC3)cc1`, the inhibition is -1.8% (inactive).
Under `CCC(C)CN1CCC(CO)(Cc2ccccc2Cl)CC1` (stereo not drawn) stands -5.42% (inactive); under `COc1ccc(C(C(=O)NC2CCCCC2)N(C(=O)CCl)c2ccccc2Cl)cc1` (stereo not drawn), -0.41% (inactive); under `O=C(/C=C/c1ccc2c(c1)OCCO2)c1ccc(O)cc1`, 9.09% (inactive).

Source of the values: PubChem BioAssay AID1481 (The Scripps Research Institute Molecular Screening Center, 2009).
